High-throughput results (PubChem BioAssay)
PAFAH1B3 inh: blocks human PAF acetylhydrolase 1B catalytic subunit 3. inhibition, % at 3.39 µM. recombinant PAFAH1B3, FP-rhodamine probe, fluorescence polarization. hit rate 0.28% among 340,000. Q15102;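 active = inhibition above the screen-wide average of all tested compounds plus 3 SD, cut at about 25% in these data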;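 note: 0% = enzyme with DMSO only and 100% = wells lacking PAFAH1B3 protein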
HTRA1 inh: HTRA1 (human) protease inhibition; recombinant HTRA1, FP-rhodamine activity-based probe, fluorescence polarization; hit rate 0.5% among 340,000; inhibition, % at 5.96 µM; Q92743; in the data active = inhibition above about 36%;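 note: 0% = enzyme with DMSO and 100% = wells lacking enzyme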
pPAFAH FP inh: inhibitors of human plasma PAF acetylhydrolase (pPAFAH) | hit rate 1.5% among 330,000 | inhibition, % at 3.39 µM | recombinant pPAFAH, FP-rhodamine probe fluorescence polarization | Q13093;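 active = inhibition above the mean inhibition across the screen plus 3 SD, cut at about 25% in these data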;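 note: inhibitors block binding of the rhodamine activity-based probe so polarization drops; 0% = enzyme with DMSO and 100% = wells lacking pPAFAH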
Target sequence (Q13093 whole entry, looked up): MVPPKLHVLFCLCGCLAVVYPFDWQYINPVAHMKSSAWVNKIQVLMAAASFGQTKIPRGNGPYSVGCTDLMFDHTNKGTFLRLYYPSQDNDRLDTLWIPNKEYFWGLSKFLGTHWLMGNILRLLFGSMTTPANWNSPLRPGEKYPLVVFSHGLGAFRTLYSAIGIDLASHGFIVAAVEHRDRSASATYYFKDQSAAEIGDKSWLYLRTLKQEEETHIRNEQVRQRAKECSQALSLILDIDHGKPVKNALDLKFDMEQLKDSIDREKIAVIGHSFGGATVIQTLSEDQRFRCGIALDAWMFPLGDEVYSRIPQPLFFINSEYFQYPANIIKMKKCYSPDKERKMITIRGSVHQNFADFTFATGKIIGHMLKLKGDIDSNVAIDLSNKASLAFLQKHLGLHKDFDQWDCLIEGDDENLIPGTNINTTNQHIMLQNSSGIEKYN
PAFAH1B2 FP inh: inhibitors of human PAFAH1B2. P68402. recombinant PAFAH1B2, FP-rhodamine activity probe, fluorescence polarization. inhibition, % at 3.39 µM. hit rate 1.2% among 340,000;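 active = inhibition above the mean of all tested compounds plus 3 SD, cut at about 24% in these data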;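 note: 0% = enzyme with DMSO and 100% = wells lacking PAFAH1B2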
DAGLB inh: blocks human DAGLB lipase activity; Q8NCG7; HEK293T DAGLB membrane lysate, EnzChek fluorogenic substrate; inhibition, % at 5.17 µM; hit rate 0.059% among 340,000; AID 504411; in the data active = inhibition above about 34%;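 note: 0% = enzyme with vehicle and 100% = wells lacking enzyme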
PAFAH2 inh: PAFAH2 (human) inhibition; inhibition, % at 3.39 µM; Q99487; hit rate 0.99% among 340,000; recombinant PAFAH2, FP-rhodamine activity probe, fluorescence polarization;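 active = inhibition above the mean over all tested compounds plus 3 SD, cut at about 30% in these data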;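 note: inhibitors block probe labeling of enzyme so polarization drops; 0% = enzyme with DMSO and 100% = wells lacking PAFAH2 protein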
pPAFAH FP conf: confirmation of human plasma PAF acetylhydrolase (pPAFAH) inhibitors; shares compounds with pPAFAH FP inh; recombinant pPAFAH, FP-Rh probe fluorescence polarization; inhibition, % at 3.39 µM; hit rate 72% among 2,300; AID 463230;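 active = mean inhibition of the triplicate above the hit cutoff set for the earlier primary screen, cut at about 25% in these data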;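 note: 0% = enzyme with DMSO and 100% = wells lacking pPAFAH enzyme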
PAFAH2 confirm: PAFAH2 (human) inhibition, confirmed | shares compounds with PAFAH2 inh | recombinant PAFAH2, FP-rhodamine activity probe, fluorescence polarization | inhibition, % at 3.39 µM | hit rate 65% among 2,300 | AID 493030;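 active = mean inhibition over three repeats above a set limit taken from the earlier primary screen, cut at about 30% in these data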;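 note: inhibitor blocks binding of rhodamine activity probe so polarization falls; 0% = enzyme with DMSO and 100% = wells lacking PAFAH2 protein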
DAGLB confirm: DAGLB (human) inhibition, confirmation screen | hit rate 73% among 190 | inhibition, % at 5.17 µM | AID 504445 | shares compounds with DAGLB inh | HEK293T DAGLB membrane lysate, EnzChek fluorogenic substrate;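 active = mean inhibition over triplicate wells above a set limit taken from the primary lipase screen, cut at about 34% in these data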;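 note: 0% = DAGLB with DMSO and 100% = wells lacking DAGLB enzyme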
HTRA1 inh conf: HTRA1 (human) inhibition, confirmation; shares compounds with HTRA1 inh; hit rate 66% among 1,600; AID 540248; recombinant HTRA1, FP-rhodamine activity-based probe, fluorescence polarization; inhibition, % at 5.96 µM;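 active = mean inhibition over three repeats above a set limit taken from the earlier primary screen, cut at about 37% in these data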;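 note: 0% = HTRA1 with DMSO and 100% = wells lacking HTRA1; inhibitors block probe binding so polarization drops and inhibition rises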
An asterisk follows results filed as active; . = no result shown. Compounds with a hit are over-represented: about 2.8% of the library has one in this group of screens.

SMILES | PAFAH1B3 inh | HTRA1 inh | pPAFAH FP inh | PAFAH1B2 FP inh | DAGLB inh | PAFAH2 inh | pPAFAH FP conf | HTRA1 inh conf | others
O=C(c1ccccc1)N1CCN(c2ccc([N+](=O)[O-])c(NCC3CCCO3)c2)CC1 (stereo not given) | 0 | -2 | 6 | 2 | 4 | -5 | . | .
Cc1sc2ncn(CC(=O)NCc3ccco3)c(=O)c2c1-c1ccc(F)cc1 | 1 | -7 | 17 | -3 | 3 | -2 | . | .
Cn1c(O)c(/C=N/NC(=O)c2cc3ccccc3cc2O)c2ccccc21 | 37* | 54* | 62* | 37* | 5 | 13 | 49* | 55*
C=C1c2cccc(O)c2C(O)=C2C(=O)[C@]3(O)C(O)=C(C(N)=O)C(=O)[C@@H](N(C)C)[C@@H]3[C@@H](O)[C@H]12 | 18 | 53* | 95* | 12 | 0 | 23 | 18 | 30
Cc1ccnc(Nc2nc(-c3ccc(O)c(O)c3)cs2)c1 | 18 | 74* | 41* | 3 | 6 | -8 | 30* | 85*
Nc1ccc(N2CCN(CCCCN3C(=O)C4CCCN4C3=O)CC2)cc1 (stereo not given) | 5 | 38* | 70* | 0 | -3 | 6 | 13 | 36
N/C(=N\OC(=O)c1cccs1)c1ccccc1 | 7 | -1 | 5 | 2 | -9 | 21 | . | .
O=C(O)COc1ccccc1/C=N/Nc1ccc(S(=O)(=O)Nc2ccc(Cl)cc2)cc1[N+](=O)[O-] | 11 | 54* | 65* | 47* | 40* | 17 | 68* | 88* | DAGLB confirm=40*
Cc1cc(OCC(=O)NNC(=O)CCc2ccccc2)ccc1Br | 7 | -6 | -2 | 1 | 1 | -5 | . | .
Oc1c(Br)cc(Br)cc1CNc1cccc2cccnc12 | 28* | 70* | 61* | 17 | 18 | 24 | 25 | 32
CC1CCC(CC(=O)O)(C(=O)O)CC1 (stereo not given) | -7 | -3 | . | 6 | -1 | -1 | . | .
COc1ccc(CCNC(=O)c2ccc3c(=O)n4c(nc3c2)CCC4)cc1OC | 3 | 3 | . | 2 | 1 | -3 | . | .
CCCc1nnc(SCC(=O)Nc2cccc(C(F)(F)F)c2)o1 | 6 | -4 | -2 | 2 | 0 | -3 | . | .
CSc1ncc(-c2ccc(Cl)cc2)[nH]1 | 5 | 3 | 3 | 7 | 1 | 0 | . | .
Oc1c(Br)cc(C=Nc2ccc3nc(-c4ccccc4)[nH]c3c2)c(O)c1Br | . | . | 44* | . | . | . | 35* | .
CCNc1cc(O)ccc1C | 15 | 71* | 75* | 14 | -1 | 26 | 12 | 41*
O=C(/C=C1\NC2(CCCC2)Cc2ccccc21)C(=O)N/N=C/c1ccc(O)c(O)c1 | 15 | 79* | 48* | 8 | 18 | 34* | 87* | 63*
COC1=CC(=O)C(O)=C(CCCCCCC/C=C/CCCCCCCC2=C(O)C(=O)C=C(OC)C2=O)C1=O | 41* | 64* | 95* | 94* | 24 | 101* | 95* | 93*
Cc1cccc(Nc2nc(-c3ccc(O)c(O)c3)cs2)n1 | 21 | 60* | 51* | 2 | 5 | 7 | 28* | 59*
COc1ccccc1C(=O)NC(=O)COC(=O)CNC(=O)c1ccccc1 | 3 | 5 | 6 | 0 | 1 | 6 | . | .
O=C(O)CC(CCc1ccccc1)OC1OC(CO)C(O)C(O)C1O (stereo not given) | 25 | 41* | 74* | 18 | -1 | 39* | 34* | 41*
CCOc1ccc([C@@H]2CC=C(C(=O)O)[C@H](c3ccc(F)cc3)N2S(=O)(=O)c2ccc(C)cc2)cc1 | 7 | -13 | 4 | 19 | 6 | -2 | . | .
COc1ccc2c(c1)CCc1c-2n[nH]c1C(=O)NCCC(C)C | 0 | -18 | 8 | 5 | -3 | 7 | . | .
